# Source: PubChem BioAssay (EPA / NIEHS)
# “And” between values parts separate entries of the source, which are not always exact repeats. Equal values may be shown once. Some structures have more than one record in an assay (separate samples or runs), and their calls can disagree. The source made the active and inactive calls. The calls were made as follows: active = hit-call score of the fitted dose curve at least 0.9, where 1 is the maximum; inactive = score below 0.9.
# Assays:
# [1] = ATG_CRE_CIS: Attagene CIS-FACTORIAL HepG2 Assay for human cAMP Responsive Element (CRE) binding protein 3 (AID 2282926); details: HepG2 CRE cis-reporter, Attagene multiplexed mRNA; actives raise or lower the signal
# Procedure, shortened: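 HepG2 cells transiently transfected with cis-element-driven multiple reporter transcription units; CRE reporter mRNA measured 24 h after dosing by RT-PCR, 6-FAM labelling, HpaI digestion and capillary electrophoresis. Bidirectional fit versus DMSO baseline.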
# [2] = molecular target: CCAAT/enhancer-binding protein beta (Homo sapiens) (UniProt P17676); assay: ATG_C_EBP_CIS: Attagene CIS-FACTORIAL HepG2 Assay for human CCAAT/Enhancer Binding Protein (C/EBP) beta (AID 2282927); details: HepG2 Attagene cis-factorial transcription factor reporter; actives raise or lower the signal
# Sequence of CCAAT/enhancer-binding protein beta (Homo sapiens) (P17676 whole entry, looked up): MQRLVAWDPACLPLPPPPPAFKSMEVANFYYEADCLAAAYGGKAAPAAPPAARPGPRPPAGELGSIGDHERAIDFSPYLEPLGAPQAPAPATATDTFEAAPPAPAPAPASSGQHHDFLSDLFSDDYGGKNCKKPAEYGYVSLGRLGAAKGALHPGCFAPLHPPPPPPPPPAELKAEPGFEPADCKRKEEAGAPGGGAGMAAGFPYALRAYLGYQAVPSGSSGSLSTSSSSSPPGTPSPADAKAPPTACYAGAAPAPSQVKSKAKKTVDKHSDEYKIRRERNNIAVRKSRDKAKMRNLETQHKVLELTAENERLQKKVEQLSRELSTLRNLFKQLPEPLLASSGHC
# Procedure, shortened: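 HepG2, transient MRTU transfection, 24 h treatment. RT-PCR plus CE fluorescence; DMSO negative control, bidirectional fit.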
# [3] = ATG_CMV_CIS: Attagene CIS-FACTORIAL HepG2 Assay for human CMV (Internal Marker) (AID 2282928); details: HepG2 CMV promoter reporter, transcription factor profiling; actives raise or lower the signal;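 also: endpoint acts as a background internal control marker rather than a target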
# Procedure, shortened: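 Endogenous transcription factor activity read in HepG2 via transfected cis-promoter reporter units. After 24 h dosing, reporter mRNA measured by RT-PCR/capillary electrophoresis; gain or loss of signal fit relative to DMSO.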
# [4] = ATG_DR4_LXR_CIS: Attagene CIS-FACTORIAL HepG2 Assay for human Liver X Receptor (LXR), DR4 submotif (AID 2282929); details: HepG2 Attagene DR4 cis-reporter, mRNA transcription; actives raise or lower the signal
# Procedure, shortened: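 Measures endogenous transcription factor activity via a DR4-driven reporter transcript in human HepG2 cells. Compounds incubated 24 h; mRNA quantified by RT-PCR and capillary electrophoresis, analysed as gain or loss of signal versus DMSO.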
# [5] = molecular target: Aryl hydrocarbon receptor (Homo sapiens) (UniProt P35869); assay: ATG_Ahr_CIS: Attagene CIS-FACTORIAL HepG2 Assay for human Aryl Hydrocarbon Receptor (Ahr) (AID 2282930); details: HepG2 AhR cis-factorial reporter transcription; actives raise or lower the signal
# Sequence of Aryl hydrocarbon receptor (Homo sapiens) (P35869 whole entry, looked up): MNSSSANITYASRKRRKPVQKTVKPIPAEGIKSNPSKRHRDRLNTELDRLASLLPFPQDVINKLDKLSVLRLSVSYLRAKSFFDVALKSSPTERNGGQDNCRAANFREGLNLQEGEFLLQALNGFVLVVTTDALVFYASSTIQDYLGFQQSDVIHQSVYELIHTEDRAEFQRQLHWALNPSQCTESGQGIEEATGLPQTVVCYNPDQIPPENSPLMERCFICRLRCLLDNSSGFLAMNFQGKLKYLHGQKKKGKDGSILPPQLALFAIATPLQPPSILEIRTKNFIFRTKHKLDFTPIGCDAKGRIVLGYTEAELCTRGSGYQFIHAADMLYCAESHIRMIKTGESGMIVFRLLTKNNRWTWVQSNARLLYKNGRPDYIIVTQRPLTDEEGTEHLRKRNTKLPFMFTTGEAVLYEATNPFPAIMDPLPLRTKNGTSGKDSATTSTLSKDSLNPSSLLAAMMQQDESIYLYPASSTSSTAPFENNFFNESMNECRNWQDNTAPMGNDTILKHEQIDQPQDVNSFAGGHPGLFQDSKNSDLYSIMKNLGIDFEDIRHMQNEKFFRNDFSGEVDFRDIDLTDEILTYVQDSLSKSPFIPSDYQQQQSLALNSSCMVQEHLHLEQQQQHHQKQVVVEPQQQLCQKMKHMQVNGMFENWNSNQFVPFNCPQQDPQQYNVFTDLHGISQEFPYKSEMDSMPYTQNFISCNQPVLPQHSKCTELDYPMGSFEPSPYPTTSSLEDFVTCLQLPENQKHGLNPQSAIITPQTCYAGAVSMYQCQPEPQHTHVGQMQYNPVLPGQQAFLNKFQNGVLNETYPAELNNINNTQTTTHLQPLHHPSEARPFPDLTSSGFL
# Procedure, shortened: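 Endogenous factor activity is tracked through cis-promoter reporter units transfected into HepG2 cells. Transcript levels at 24 h are read by fluorescent RT-PCR and capillary electrophoresis, with activity in either direction scored relative to DMSO.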
# [6] = ATG_AP_1_CIS: Attagene CIS-FACTORIAL HepG2 Assay for human Activator Protein 1 (AP-1) (AID 2282931); details: HepG2 Attagene cis-factorial AP-1 reporter mRNA; actives raise or lower the signal
# Procedure, shortened: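 Bidirectional concentration-response fitting against DMSO controls. Underlying signal: reporter mRNA from cis-promoter constructs in transiently transfected HepG2, measured after 24 h by RT-PCR and capillary electrophoresis.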
# [7] = ATG_AP_2_CIS: Attagene CIS-FACTORIAL HepG2 Assay for human Activator Protein 2 (AP-2) (AID 2282932); details: HepG2 AP-2 cis-reporter, Attagene transcription factor profiling; actives raise or lower the signal
# Procedure, shortened: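 Multiplexed mRNA reporter assay in HepG2: cis-regulated units report endogenous factor activity after 24 h treatment. Fluorescence from capillary electrophoresis of RT-PCR products gives the signal, with DMSO as baseline.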
# [8] = ATG_BRE_CIS: Attagene CIS-FACTORIAL HepG2 Assay for human Bone Morphogenetic Protein (BMP) Response Element (BRE) (AID 2282933); details: HepG2 BMP response element reporter, Attagene transcription factor profiling; actives raise or lower the signal
# Procedure, shortened: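 Endogenous transcription factor activity read in transiently transfected HepG2 cells after 24 h chemical exposure. Bidirectional curve fitting against DMSO; readout is reporter transcript level by RT-PCR with capillary electrophoresis of labelled products.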
# [9] = molecular target: Retinoic acid receptor alpha (Homo sapiens) (UniProt P10276); assay: ATG_DR5_RAR_CIS: Attagene CIS-FACTORIAL HepG2 Assay for human Retinoic Acid Receptor Alpha (RARE), DR5 submotif (AID 2282934); details: HepG2 Attagene cis-factorial RARE DR5 reporter, mRNA; actives raise or lower the signal;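 as to AC50: reporter responds to endogenous RAR alpha beta and gamma in HepG2 not RARA alone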
# Sequence of Retinoic acid receptor alpha (Homo sapiens) (P10276 whole entry, looked up): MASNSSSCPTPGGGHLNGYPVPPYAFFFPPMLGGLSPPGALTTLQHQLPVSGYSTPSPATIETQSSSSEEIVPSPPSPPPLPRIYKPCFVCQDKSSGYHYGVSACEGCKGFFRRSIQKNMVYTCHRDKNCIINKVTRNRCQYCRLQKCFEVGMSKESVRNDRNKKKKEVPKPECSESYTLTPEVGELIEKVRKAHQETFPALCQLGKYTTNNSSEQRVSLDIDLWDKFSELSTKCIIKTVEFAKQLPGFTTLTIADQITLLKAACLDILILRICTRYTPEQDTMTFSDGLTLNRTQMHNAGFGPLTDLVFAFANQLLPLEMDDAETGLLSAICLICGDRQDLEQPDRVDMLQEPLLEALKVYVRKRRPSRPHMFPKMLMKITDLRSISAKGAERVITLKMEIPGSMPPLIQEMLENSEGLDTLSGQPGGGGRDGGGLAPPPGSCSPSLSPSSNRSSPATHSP
# Procedure, shortened: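 After 24 h of chemical exposure, transiently transfected HepG2 cells were lysed for total RNA; the DR5-regulated reporter transcript was quantified via RT-PCR and capillary electrophoresis, with activity fitted bidirectionally against DMSO.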
# [10] = APR_HepG2_NuclearSize_72hr: Apredica 72-hour HepG2 Assay for Nuclear Size (AID 2282925); details: high-content imaging, actives raise or lower the signal
# Procedure, shortened: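 HepG2 cells dosed 72 h at 0.39–200 uM (10 concentrations, duplicate) in 0.5% v/v DMSO final. Fixed, Hoechst 33342-stained nuclei imaged; nuclear diameter measured by automated image analysis. Bidirectional fit versus DMSO.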
SMILES,outcome [1],outcome [2],outcome [3],AC50 [4],outcome [4],outcome [5],outcome [6],outcome [7],outcome [8],outcome [9],AC50 [3],AC50 [6],AC50 [8],outcome [10],AC50 [9],AC50 [2],AC50 [7],AC50 [1]
S=P(N1CC1)(N1CC1)N1CC1,inactive,inactive,inactive,157 µM (active),inactive,inactive,inactive,inactive,inactive,inactive,–,–,–,–,–,–,–,–
O=S(=O)(O)CCC(F)(F)C(F)(F)C(F)(F)C(F)(F)C(F)(F)C(F)(F)F,inactive,inactive,inactive,–,inactive,inactive,inactive,inactive,inactive,inactive,–,–,–,–,–,–,–,–
OCc1c[nH]c2ccccc12,inactive,inactive,inactive,69 µM (active) and 62.6 µM (active) and 49.8 µM (active),inactive,–,–,inactive,inactive,inactive,25.1 µM (active),47.2 µM (active) [middle of 5 runs],48.6 µM (active) and 85.4 µM (active) and 50.3 µM (active),–,–,–,–,–
CCCCCCCC/C=C\CCCCCCCC(=O)OC[C@@H](O)[C@H]1OC[C@H](O)[C@H]1O,inactive,inactive,inactive,–,inactive,–,inactive,inactive,inactive,inactive,–,–,–,inactive,–,–,–,–
O=C(Cl)C(F)(F)C(F)(F)C(F)(F)C(=O)Cl,inactive,inactive,inactive,–,inactive,inactive,inactive,inactive,inactive,inactive,–,–,–,–,–,–,–,–
CCCCCCCC1CCC(=O)O1 (centres undefined),–,inactive,inactive,–,inactive,inactive,–,inactive,inactive,inactive,–,–,–,–,–,–,–,–
CCCCOC(=O)c1ccccc1,inactive,inactive,inactive,–,inactive,–,inactive,inactive,inactive,inactive,–,–,–,inactive,–,–,–,–
FC(F)(F)C(F)(F)C(F)(F)C(F)(F)C(F)(F)C(F)(F)I,inactive,inactive,inactive,–,inactive,inactive,inactive,inactive,inactive,inactive,–,–,–,–,103 µM (active),–,–,–
OC(O)(C(F)C(O)(O)C(F)(F)F)C(F)(F)F,inactive,–,–,37.9 µM (active) and 4.59 µM (active),–,inactive,inactive,–,inactive,inactive,9 µM (active) and 6.13 µM (active),–,6.79 µM (active),–,–,78.9 µM (active) and 82.9 µM (active),71 µM (active) and 18.9 µM (active),–
CC(C)c1nnc2ccc(-c3ocnc3-c3cc(F)ccc3F)cn12,inactive,inactive,inactive,–,inactive,inactive,inactive,inactive,inactive,inactive,–,–,–,–,–,–,–,–
FC(F)=C(F)C(F)(F)C(F)(F)C(F)(F)C(F)(F)C(F)(F)C(F)(F)F,inactive,inactive,inactive,–,inactive,inactive,inactive,inactive,inactive,inactive,–,–,–,–,–,–,–,–
FC(F)C(F)(F)COCC1CO1 (centres undefined),inactive,inactive,inactive,–,inactive,inactive,inactive,inactive,inactive,inactive,–,–,–,–,–,–,–,–
O=C1CN(N=Cc2ccc([N+](=O)[O-])o2)C(=O)N1,inactive,inactive,–,–,inactive,inactive,–,inactive,inactive,inactive,45.7 µM (active),68.5 µM (active),–,–,–,–,–,–
CCN(CC)C(=S)SSC(=S)N(CC)CC,–,inactive,–,–,–,inactive,–,inactive,–,–,173 µM (active),25.8 µM (active),142 µM (active),inactive,–,–,–,76 µM (active)
OCCOCCOCCO,inactive,inactive,inactive,–,inactive,–,inactive,inactive,inactive,–,–,–,–,inactive,–,–,–,–
Cc1cccc(O)c1C,inactive,inactive,inactive,–,inactive,inactive,inactive,inactive,inactive,inactive,–,–,–,–,–,–,–,–
CCCCCCCCN(C)C,inactive,inactive,inactive,–,inactive,–,inactive,inactive,inactive,inactive,–,–,–,inactive,–,–,–,–
C[Si](C)(C)C(F)(F)C(F)(F)C(F)(F)F,inactive,inactive,inactive,–,inactive,inactive,inactive,inactive,inactive,inactive,–,–,–,–,–,–,–,–
FC(F)(F)COC(OCC(F)(F)F)OCC(F)(F)F,inactive,inactive,inactive,–,inactive,inactive,inactive,inactive,inactive,inactive,–,–,–,–,–,–,–,–
CCCCC(CC)C(=O)OCCOCCOCCOC(=O)C(CC)CCCC (centres undefined),inactive,inactive,inactive,160 µM (active),–,–,inactive,inactive,inactive,inactive,–,–,–,inactive,–,–,–,–
CCCc1ccccc1,inactive,inactive,inactive,–,inactive,–,inactive,inactive,inactive,inactive,–,–,–,inactive,–,–,–,–
NCC(F)(F)C(F)(F)C(F)(F)C(F)(F)F,inactive,inactive,inactive,–,inactive,inactive,inactive,inactive,inactive,inactive,–,–,–,–,–,–,–,–
